# tim10-1 inh: growth inhibitors of tim10-1 mutant yeast, primary screen, luminescence, uHTS. S. cerevisiae tim10-1 ts strain growth, BacTiter-Glo, 24 h. inhibition, % at 20 µM. 2.2% of 330,000 active. AID 463190, 2010;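 active means inhibition of at least 40%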;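 further: mutant grown at 25 °C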
# PfHsp90 set2: growth inhibition of PfHsp90-expressing yeast, primary screen, antimalarial PfHsp90 inhibitor project, S. cerevisiae, BacTiter-Glo luminescence, single point, set 2; 0.32% of 310,000 active; inhibition, % at 9.4 µM; BacTiter-Glo ATP, 48 h; yeast lacking PDR1 and PDR3 efflux regulators;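 active means every replicate shows inhibition above about 80%, whatever the replicate mean, limit read from the data; inconclusive means mean inhibition reaches the set limit but some replicate falls short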
# TIM10 inh: growth inhibitors of isogenic TIM10 control yeast, primary screen, counter-screen for tim10-1 yeast inhibitor project, luminescence, uHTS. S. cerevisiae TIM10 strain growth, BacTiter-Glo luminescence, 24 h. inhibition, % at 10 µM. 1.4% of 330,000 active;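 active means inhibition of 40% or more at the single tested concentration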;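 further: wild-type TIM10 isogenic control strain grown at permissive 25 °C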
# SKKanGAS inh: S. pyogenes SKKanGAS growth inhibitors in kanamycin, primary screen, streptokinase expression inhibitor project, SKKanGAS strain, BacTiter-Glo luminescence | 6 h | inhibition, % at 7.5 µM | 1.3% of 300,000 active;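 active means mean replicate score, as percent of positive control median, at least 50; inconclusive means mean below 50 but one replicate at or above 50; inactive means mean and every replicate below 50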;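 further: strain carries kanamycin resistance gene driven by streptokinase promoter and grows in 40 µg/ml kanamycin; loss of luminescence reflects streptokinase promoter inhibition or plain growth inhibition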
# EBI2 block: EBI2 receptor antagonists, beta-arrestin recruitment, primary screen, cell-based, luminescence, 7a,25-OHC stimulation, uHTS | G-protein coupled receptor 183 (Homo sapiens), P32249 | 7a,25-OHC stimulated | inhibition, % at 5 µM | 0.81% of 360,000 active; in the data active means inhibition above about 38%;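 further: enzyme fragment complementation signal reports receptor beta-arrestin coupling in cells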
# Target sequence (P32249 whole entry, looked up, the tested form may be a part): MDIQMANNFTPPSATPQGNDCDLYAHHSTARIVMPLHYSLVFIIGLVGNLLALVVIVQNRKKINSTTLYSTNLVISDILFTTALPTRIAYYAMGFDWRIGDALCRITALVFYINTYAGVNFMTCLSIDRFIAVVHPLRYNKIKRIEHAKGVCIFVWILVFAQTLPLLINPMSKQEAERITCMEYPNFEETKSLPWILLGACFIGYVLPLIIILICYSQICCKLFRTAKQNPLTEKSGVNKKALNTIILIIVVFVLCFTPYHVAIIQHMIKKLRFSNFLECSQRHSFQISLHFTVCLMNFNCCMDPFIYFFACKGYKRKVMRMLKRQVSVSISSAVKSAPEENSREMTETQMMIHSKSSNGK
# tim23-1 inh: growth inhibitors of tim23-1 mutant yeast, primary screen, luminescence, uHTS; AID 463212, 2010; inhibition, % at 20 µM; 1.3% of 330,000 active; S. cerevisiae tim23-1 growth, BacTiter-Glo luminescence, 24 h;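 active means growth inhibition of the mutant yeast at or above 50%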;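 further: temperature-sensitive mutant grown at 25 °C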
# Hits are given with their value; . = inactive; ? = inconclusive; / = no result shown. Only some compounds are listed: those with a hit (about 4.7% of all), similar ones and a draw of the others.
SMILES,tim10-1 inh,PfHsp90 set2,TIM10 inh,SKKanGAS inh,EBI2 block,tim23-1 inh
CCc1noc(C)c1C(=O)NNC(=O)COc1ccc(Br)cc1,.,.,.,.,.,.
O=[N+]([O-])c1cc(Cc2ccccc2)cc(C=Nc2ccc(N3CCOCC3)cc2)c1O,/,106.1,/,.,.,/
CC(C)NC(=O)c1nc2c(nnn2Cc2cccc(Cl)c2)c(=O)[nH]1,.,.,.,.,.,.
O=C(O)c1cc([N+](=O)[O-])ccc1NCCCc1ccccc1,.,.,.,.,.,.
Cc1sc2nc[nH]c(=O)c2c1-c1ccc(F)cc1,.,.,.,.,.,.
Cc1ccc(C(=O)NNC2=Nc3cccc4cccc2c34)cc1,.,.,.,58.0,.,.
Cc1ccc2nc3cc([N+](=O)[O-])cc([N+](=O)[O-])c3cc2c1,/,.,/,/,53,/
Cc1nc(N/N=C\c2ccc3c(c2)OCO3)sc1C,.,.,.,53,.,.
Cc1onc(-c2ccccc2)c1C(=O)NNC(=O)c1ccccc1,.,.,.,/,.,.
Cc1onc(-c2ccccc2)c1C(=O)NNC(=S)NC(=O)c1ccc(Br)cc1,/,.,/,125,.,/
CC(C)Cn1c(O)c(N=NC(=O)c2cccc(S(=O)(=O)N3CCCCC3)c2)c2ccccc21,.,.,.,53.5,.,.
Cn1nnnc1SCC(=O)Nc1ccccn1,.,/,.,.,.,.
CC(C)(C)c1ccc(NC(=O)CSc2n[nH]c(=O)n2C2CC2)cc1,.,.,.,/,.,.
CCOC(=O)c1sc2nc(C)nc(N3CCN(S(=O)(=O)c4ccccc4)CC3)c2c1C,.,.,.,/,.,.
CCN(CC(=O)Nc1c(F)cccc1F)C(=O)C1(c2ccccc2)CC1,.,.,.,.,.,.
Cc1c(C(=O)N(Cc2ccccc2)Cc2cccs2)cnn1-c1ccc(Cl)cc1,.,104.6,.,.,.,.
COc1ccccc1N1CCN(C(=O)c2cccc(C(=O)N3CCN(c4ccccc4OC)CC3)c2)CC1,.,.,.,.,.,.
CCCCNC(=S)NNC(=O)c1cc(-c2ccncc2)nc2ccccc12,.,.,.,.,.,.
O=C(NCC1CCCO1)c1cc([N+](=O)[O-])ccc1N1CCC(Cc2ccccc2)CC1 (stereo not drawn),.,97.5,.,/,.,.
Cc1nc2ccc([N+](=O)[O-])cc2nc1C,.,/,.,.,.,.
CC1CCC(NC(=O)COC(=O)c2ccco2)CC1 (stereo not drawn),.,.,.,/,.,.
CCOC(=O)N1CCC(NC(=O)c2cc3cc4cc(OC)ccc4nc3o2)CC1,.,.,.,.,.,.
Cn1nnnc1SCC1=C(C(=O)O)N2C(=O)C(NC(=O)Cn3nc(C(F)F)cc3C3CC3)C2SC1 (stereo not drawn),.,.,.,104.0,.,.
Fc1ccc(CO/N=C/C2=C(Cl)c3ccccc3CC2)cc1,.,.,.,79,.,.
O=C(c1cccs1)N(c1ccc(Br)cc1)C1C=CS(=O)(=O)C1 (stereo not drawn),.,.,.,.,.,.
SMILES,tim10-1 inh,PfHsp90 set2,TIM10 inh,SKKanGAS inh,EBI2 block,tim23-1 inh
COC(=O)CSc1nnc(NC(=O)C2CC(=O)N(c3ccc(F)cc3)C2)s1 (stereo not drawn),.,.,.,50,.,.
CO[C@@]1(NC(=O)C2SC(=C(C(N)=O)C(=O)O)S2)C(=O)N2C(C(=O)O)=C(CSc3nnnn3C)CS[C@@H]21 (stereo partly drawn),.,.,.,/,.,.
O=C1NN(c2ccccc2)C(=O)/C1=C/c1ccc(-c2ccc(C(=O)O)cc2)o1,.,.,.,.,.,.
CCOc1ccc(OCCCC(=O)ON=C(N)c2ccccc2Cl)cc1,.,.,.,/,.,.
COc1ccccc1NS(=O)(=O)c1ccc2ccccc2c1,.,.,.,.,.,.
Nc1nc(-c2ccc([N+](=O)[O-])cc2)cc(=O)[nH]1,/,.,/,/,.,/
CCCn1c(=O)c(C(=O)Nc2ccccc2)c(O)c2ccccc21,.,/,.,.,.,.
CCSc1nc2ccccc2[nH]1,.,.,.,.,.,.
CN1CCN(c2c(F)cc3c(=O)c(C(=O)O)cn4c3c2OCN4C)CC1,.,.,.,104,.,.
N#Cc1ccccc1OCC(=O)Nc1ccccc1C(=O)NC1CC1,.,/,.,.,.,.
O=C1c2ccccc2S(=O)(=O)c2cc(N3CCC(C(=O)N4CCCCC4)CC3)ccc21,.,/,.,.,/,.
Cn1nc(-c2ccccc2)c(CSc2ccccc2Cl)c1Cl,.,.,.,75.0,.,.
Cc1ccc2nc(NC(=O)c3ccccn3)sc2c1,.,.,.,85,61,.
O=C(Nc1nnc(-c2ccco2)o1)c1ccc(Cl)cc1,.,.,.,87,.,.
CCN(CC)c1ccc(Nc2nc(N3CCOCC3)c3ccccc3n2)cc1,.,.,.,.,44.8,.
O=C(Nc1nc(-c2ccccc2)cs1)c1ccccc1NS(=O)(=O)c1ccc(F)cc1,.,103,.,85,.,.
O=C(COC(=O)c1ccccc1C(=O)c1ccc(Cl)c([N+](=O)[O-])c1)NC1CCCCCC1,.,/,.,.,53,.
Fc1ccc(N2CCN(Cc3cn[nH]c3-c3ccccc3)CC2)cc1,.,.,.,51.7,.,.
O=C(c1ccc2c(=O)n(C3CCCC3)c(=S)[nH]c2c1)N1CCc2ccccc21,.,109,.,.,.,.
COc1ccccc1OCC(=O)NNC(=S)NC(=O)c1ccco1,.,.,.,59.8,.,.
CCOC(=O)C(=CNc1cc(C)nn1-c1ccc(Cl)cc1)C(=O)OCC,.,.,.,.,.,.
CC(C)(C)OC(=O)N1CCC(c2cc(=O)n3[nH]cc(C(=O)Nc4ccc(F)c(Cl)c4)c3n2)CC1,.,.,.,68.3,.,.
C=CCN1C(=O)/C(=C\c2ccc(Oc3nc(N4CCOCC4)nc(N4CCOCC4)n3)c(OC)c2)SC1=S,.,.,.,.,.,.
Cc1cnc(C(=O)Nc2nnc(SCc3c(Cl)cccc3Cl)s2)cn1,.,.,.,102,.,.
O=C(C1CC1)N1CCc2cc(S(=O)(=O)NCCCN3CCCCC3)ccc21,.,.,.,.,.,.
O=C(Nc1nc2ccccc2n1Cc1ccc(Cl)cc1)c1ccco1,.,.,.,.,.,.

# Compound activity (PubChem BioAssay)
